Assay [1] addresses Arylsulfatase A (Homo sapiens) (UniProt P15289). In words: qHTS screen for enhancers of Arylsulfatase A (ASA1): LOPAC Validation Assay (AID 720538). In a few lines: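 SV40-transformed skin fibroblasts from an MLD patient (ASA-I179S) were treated with compounds for 48h at 37 degree C, then lysed with 0.5mM pNCS final substrate for 14h at room temperature; NaOH stop, fluorescence read (Ex=525 nm; Em=598 nm).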
In general terms: qHTS replaces the single test concentration by a dilution series.

Assay [2] is described as follows: qHTS for compounds that reverse cellular toxicity of Amyloid beta (A-beta) peptide in yeast: LOPAC Validation Assay (AID 720559). In a few lines:
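Yeast cells expressing toxic A-beta were combined with pinned compounds in growth medium and incubated 48 hr at 30 C. Growth was read as absorbance at 600 nm and normalized to DMSO and to an equimolar FeCl3/clioquinol positive control.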

The nature of assay [3]: qHTS for Activators of Parkin Expression: LOPAC Validation Assay (FLuc Reporter) (AID 720573). An outline of the steps:
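Neuronal cell line stably carrying FLuc/NLuc coincidence reporter under Parkin promoter; cells plated 24 h, then compounds added in 7-point dose response for 24 h at 37 C. FLuc luminescence read; normalized to DMSO and positive control (100%).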

Assay [4] deals with Hexokinase-4 (Homo sapiens) + Glucokinase regulatory protein (Homo sapiens) (UniProt P35557+Q14397). Put plainly: qHTS assay for inhibitors of recombinant human GCK-GKRP interaction: Diaphorase-coupled assay (AID 743205). Also: potency is read from the fitted curve at half-maximal effect. An outline of the steps:
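GST-GCK (10 nM) with FLAG-GKRP (10 nM), 5 mM glucose and 0.4 mM ATP in pH 7.6 Hepes; compounds preincubated 20 min with substrate. G6PDH/diaphorase coupling converts resazurin to resorufin, read kinetically (ex 525/em 590 nm) for 30 min.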

The nature of assay [5]: qHTS for Activators of Parkin Expression: LOPAC Validation Assay (NLuc Reporter) (AID 720572; also: potency is read from the fitted curve at half-maximal effect). An outline of the steps:
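Parkin promoter-driven FLuc/NLuc neuronal reporter cells; 24 h plating, 7-pt dose response, 24 h at 37 C/5% CO2; FLuc then NanoLuc reagent, 10 min each, luminescence; DMSO/positive control normalized.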

Results filed as inconclusive are left out. Where a call stands in place of a potency, no number is given. Active and inactive are the calls of the source. Calls follow the shape of the dose curve; as a rule, active = well fitted curve in the direction sought with a large enough effect; inconclusive = small, poorly fitted or top-dose-only effect, or another doubt; inactive = no such curve, though single readings can be large; an effect the other way counts as inactive or inconclusive.

Hexokinase-4 (Homo sapiens) + Glucokinase regulatory protein (Homo sapiens), sequence (P35557 whole entry, looked up): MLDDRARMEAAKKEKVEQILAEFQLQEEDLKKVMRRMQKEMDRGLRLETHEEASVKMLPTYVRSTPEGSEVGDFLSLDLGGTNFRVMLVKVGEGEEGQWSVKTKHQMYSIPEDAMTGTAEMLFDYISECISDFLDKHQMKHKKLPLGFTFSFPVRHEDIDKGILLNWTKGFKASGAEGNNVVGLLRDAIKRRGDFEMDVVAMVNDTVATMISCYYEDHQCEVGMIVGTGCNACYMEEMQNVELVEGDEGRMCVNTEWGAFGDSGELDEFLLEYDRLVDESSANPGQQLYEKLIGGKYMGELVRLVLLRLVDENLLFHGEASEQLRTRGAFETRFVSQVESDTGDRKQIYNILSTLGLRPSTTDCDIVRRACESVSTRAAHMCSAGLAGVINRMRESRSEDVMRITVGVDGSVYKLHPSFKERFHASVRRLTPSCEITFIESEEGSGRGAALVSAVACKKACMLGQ
Hexokinase-4 (Homo sapiens) + Glucokinase regulatory protein (Homo sapiens), sequence (Q14397 whole entry, looked up): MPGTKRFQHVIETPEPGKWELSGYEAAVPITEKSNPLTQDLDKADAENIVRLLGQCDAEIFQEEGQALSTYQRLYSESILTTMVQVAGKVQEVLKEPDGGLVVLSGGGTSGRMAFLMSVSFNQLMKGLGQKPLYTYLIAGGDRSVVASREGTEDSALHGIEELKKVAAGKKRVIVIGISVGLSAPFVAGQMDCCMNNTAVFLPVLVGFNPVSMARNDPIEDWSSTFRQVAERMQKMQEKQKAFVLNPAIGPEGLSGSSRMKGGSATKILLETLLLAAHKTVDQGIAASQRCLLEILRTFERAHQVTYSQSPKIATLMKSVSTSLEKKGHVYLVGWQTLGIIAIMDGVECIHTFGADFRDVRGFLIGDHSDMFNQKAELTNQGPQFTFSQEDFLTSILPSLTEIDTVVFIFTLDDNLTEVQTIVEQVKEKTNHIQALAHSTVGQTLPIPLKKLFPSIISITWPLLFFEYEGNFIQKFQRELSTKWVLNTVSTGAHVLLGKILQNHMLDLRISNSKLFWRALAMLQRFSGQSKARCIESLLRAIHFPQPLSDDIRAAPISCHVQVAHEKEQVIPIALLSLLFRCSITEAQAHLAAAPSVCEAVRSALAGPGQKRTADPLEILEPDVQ
Arylsulfatase A (Homo sapiens), sequence (P15289 whole entry, looked up): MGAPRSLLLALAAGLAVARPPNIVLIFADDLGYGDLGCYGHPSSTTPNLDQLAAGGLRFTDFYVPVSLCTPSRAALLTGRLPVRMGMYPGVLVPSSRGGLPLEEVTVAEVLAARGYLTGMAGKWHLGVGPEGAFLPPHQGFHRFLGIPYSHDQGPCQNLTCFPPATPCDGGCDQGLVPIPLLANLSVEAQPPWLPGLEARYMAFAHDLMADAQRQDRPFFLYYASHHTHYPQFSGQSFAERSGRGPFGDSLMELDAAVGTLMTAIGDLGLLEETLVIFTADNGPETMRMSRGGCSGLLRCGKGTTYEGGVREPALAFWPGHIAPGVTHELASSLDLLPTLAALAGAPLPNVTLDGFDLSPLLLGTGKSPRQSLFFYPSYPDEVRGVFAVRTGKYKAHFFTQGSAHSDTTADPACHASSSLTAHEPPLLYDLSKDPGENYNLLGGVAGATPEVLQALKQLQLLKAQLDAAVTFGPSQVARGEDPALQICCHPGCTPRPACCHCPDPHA

As to `C[C@H](NC(=O)/C(C#N)=C/c1ccc(O)c(O)c1)c1ccccc1`, the Potency entry in assay [1], in assay [3] and in assay [4] was “inactive” in each case. Besides, in assay [2], the call was inactive.

On to `NCC(O)c1ccc(O)c(O)c1` (stereo unspecified), for which the Potency entry in assay [1] and in assay [4] was “inactive” throughout.

`COc1cc(N)c(Cl)cc1C(=O)OCCN1CCCCC1`: the Potency result in assay [1] and in assay [4] was “inactive” in each case. In addition, in assay [2], the call was inactive.

As to `CC1C(=O)N(C)C(=O)c2nc[nH]c21` (stereo unspecified), the Potency result in assay [1], in assay [3] and in assay [4] was “inactive” each time. Moreover, the call in assay [2] was inactive.

For the molecule `N[C@H]1CONC1=O`, the Potency result in assay [1] and in assay [4] was “inactive” throughout.

In the case of `O=C(O)C1=CCCNC1`, the Potency entry in assay [1], in assay [3] and in assay [4] was “inactive” each time. Further, the call in assay [2] was inactive.

For `NC1(C(=O)O)CCc2cc(C(=O)O)ccc21` (stereo unspecified), the Potency result in assay [1], in assay [3] and in assay [4] was “inactive” in each case. Besides, in assay [2], the outcome was inactive.

In the case of `O=C(c1ccc2c(c1)OCCO2)N1CCCCC1`, the Potency result in assay [1], in assay [3] and in assay [4] was “inactive” each time. In addition, the molecule was classed as inactive in assay [2].

As for `Nc1nc2c(nc(Br)n2C2OC3COP(=O)(O)O[C@@H]3C2O)c(=O)[nH]1` (stereo partly specified), the Potency entry in assay [1], in assay [3] and in assay [4] was “inactive” each time. In assay [2], the result was inactive.

For the molecule `N[C@H](C(=O)O)[C@H]1C[C@@H]1C(=O)O`, the Potency result in assay [1], in assay [3] and in assay [4] was “inactive” throughout. The call in assay [2] was inactive.

For `CC(N)(Cc1ccc(O)cc1)C(=O)O` (stereo unspecified), the Potency result in assay [1] and in assay [4] was “inactive” in each case.

Turning to `N[C@H](C(=O)O)[C@H](O)C(=O)O`, the Potency entry in assay [1], in assay [3] and in assay [4] was “inactive” throughout. Moreover, the call in assay [2] was inactive.

`NC(C(=O)N[C@@H]1C(=O)N2C(C(=O)O)=C(Cl)CS[C@H]12)c1ccccc1` (stereo partly specified): the Potency result in assay [1], in assay [3] and in assay [4] was “inactive” in each case. Further, the molecule was classed as inactive in assay [2].

In the case of `COc1ccccc1N1CCN(CCN(C(=O)c2ccc(F)cc2)c2ccccn2)CC1`, the Potency result in assay [1], in assay [3] and in assay [4] was “inactive” in each case. In assay [2], the molecule was classed as inactive.

As for `c1ccc(C(NCc2cccnc2)(c2ccccc2)c2ccccc2)cc1`, the Potency entry in assay [1], in assay [5], in assay [3] and in assay [4] was “inactive” each time.

On to `CCCC[C@@]1(C2CCCC2)Cc2cc(OCC(=O)O)c(Cl)c(Cl)c2C1=O`, for which the Potency entry in assay [1], in assay [3] and in assay [4] was “inactive” in each case. Besides, the molecule was classed as inactive in assay [2].

Take `Oc1ccc(/C=C/c2ccc(/C=C/c3ccc(O)cc3)c(Br)c2)cc1`: the Potency result in assay [1] and in assay [4] was “inactive” each time. In addition, in assay [2], the outcome was inactive.

Regarding `N#CC(=C(\N)Sc1ccccc1N)/C(C#N)=C(/N)Sc1ccccc1N`, the Potency result in assay [1], in assay [3] and in assay [4] was “inactive” in each case. Further, the outcome in assay [2] was inactive.

For `O=C(O)Cc1c[nH]c2ccc(O)cc12`, the molecule was classed as inactive in assay [2]. The Potency result in assay [5], in assay [3] and in assay [4] was “inactive” in each case.

For the molecule `OC1(c2ccc(Cl)cc2)CCN(Cc2c[nH]c3ccccc23)CC1`, the molecule was classed as inactive in assay [2]. Besides, the Potency entry in assay [5], in assay [3] and in assay [4] was “inactive” in each case.

Regarding `CN1CCN(c2nc3cc(C(F)(F)F)ccc3n3cccc23)CC1`, the molecule was called inactive in assay [2]. In addition, the Potency entry in assay [5], in assay [3] and in assay [4] was “inactive” throughout.

Take `O=C1NC(=O)c2cc(Nc3ccccc3)c(Nc3ccccc3)cc21`: the call in assay [2] was inactive. For the same molecule, the Potency result in assay [5], in assay [3] and in assay [4] was “inactive” in each case.

For the molecule `C#CC(N)CCC(=O)O` (stereo unspecified), in assay [2], the call was inactive. In addition, the Potency result in assay [5], in assay [3] and in assay [4] was “inactive” each time.

On to `CC(=O)[C@H]1CCC2C3CC=C4C[C@@H](OS(=O)(=O)O)CC[C@]4(C)C3CC[C@@]21C` (stereo partly specified), for which, in assay [2], the molecule was called inactive. Moreover, the Potency entry in assay [5], in assay [3] and in assay [4] was “inactive” each time.

For `Fc1ccc(CN(C2=NCCN2)c2c(Cl)cccc2Cl)cc1`, in assay [2], the call was inactive. For the same molecule, the Potency entry in assay [5], in assay [3] and in assay [4] was “inactive” in each case.

As to `C[C@](Cc1ccc(O)c(O)c1)(NN)C(=O)O`, in assay [2], the result was inactive. The Potency entry in assay [5], in assay [3] and in assay [4] was “inactive” throughout.

Turning to `NC(Cc1cccc(-c2ccccc2CP(=O)(O)O)c1)C(=O)O` (stereo unspecified), the molecule was classed as inactive in assay [2]. For the same molecule, the Potency result in assay [5], in assay [3] and in assay [4] was “inactive” in each case.

In the case of `CSC(N)=NCCC[C@H](N)C(=O)O`, the call in assay [2] was inactive. Further, the Potency entry in assay [5], in assay [3] and in assay [4] was “inactive” each time.

`CC[N+](CC)(CC)CC(=O)Nc1c(C)cccc1C`: in assay [2], the result was inactive. For the same molecule, the Potency entry in assay [5], in assay [3] and in assay [4] was “inactive” each time.

`O=C(O)C1=CC(=C(c2ccc(O)c(C(=O)O)c2)c2ccc(O)c(C(=O)O)c2)C=CC1=O`: the result in assay [2] was inactive. Further, the Potency result in assay [5] and in assay [3] was “inactive” in each case. For the same molecule, in assay [4], the Potency is 25.1 µM (active).

`COC(=O)C1=C(C)NC(C)=C([N+](=O)[O-])C1c1ccccc1C(F)(F)F` (stereo unspecified): the result in assay [2] was inactive. In addition, the Potency entry in assay [5], in assay [3] and in assay [4] was “inactive” in each case.

Take `N[C@H](C(=O)O)c1cc(O)cc(O)c1`: the result in assay [2] was inactive. For the same molecule, the Potency entry in assay [5], in assay [3] and in assay [4] was “inactive” throughout.

In the case of `O=C(O)c1cccnc1C(=O)O`, in assay [2], the outcome was inactive. In addition, the Potency result in assay [5], in assay [3] and in assay [4] was “inactive” in each case.

For `O=c1[nH]c(=O)c2nc3ccccc3nc2[nH]1`, the result in assay [2] was inactive. The Potency entry in assay [5], in assay [3] and in assay [4] was “inactive” throughout.

Regarding `O=[N+]([O-])c1cccc2cn[nH]c12`, the result in assay [2] was inactive. Moreover, the Potency entry in assay [5], in assay [3] and in assay [4] was “inactive” each time.

With `CCc1ccc2c(-c3cccc(Cl)c3)nc(=O)n(CC)c2n1`, the call in assay [2] was inactive. Also, the Potency result in assay [5], in assay [3] and in assay [4] was “inactive” in each case.

On to `Nc1nc2ccc(Cl)cc2c2nc(-c3ccco3)nn12`, for which the outcome in assay [2] was inactive. Also, the Potency entry in assay [5], in assay [3] and in assay [4] was “inactive” each time.

For the molecule `COc1ccc(NC(=O)c2ccc(-c3ccc(-c4noc(C)n4)cc3C)cc2)cc1N1CCN(C)CC1`, the outcome in assay [2] was inactive. Besides, the Potency in assay [5] is 20.6 µM (active). Also, the Potency result in assay [3] and in assay [4] was “inactive” in each case.

In the case of `CC1=C(C(=O)O)N2C(=O)[C@@H](NC(=O)C(N)C3=CCC=CC3)[C@H]2SC1` (stereo partly specified), the molecule was classed as inactive in assay [2]. For the same molecule, the Potency entry in assay [5], in assay [3] and in assay [4] was “inactive” each time.

For `CCN(CC)CCOC(=O)c1cc(Cl)c(N)cc1OC`, the molecule was called inactive in assay [2]. Also, the Potency result in assay [5], in assay [3] and in assay [4] was “inactive” each time.

Regarding `CCCCCCN(CCCCCC)C(=O)Cc1c(-c2ccc(F)cc2)[nH]c2ccccc12`, in assay [2], the outcome was inactive. Besides, the Potency result in assay [5], in assay [3] and in assay [4] was “inactive” throughout.
